ANO1 activ: TMEM16A chloride channel activators or potentiators, primary screen, cell-based, HTS; Anoctamin-1 (Mus musculus), Q8BHY3; HEK293 TMEM16A/YFP-H148Q/I152L, iodide quench fluorescence; stronger effect = lower value; B-score at 10 µM; actives 0.3% (n = 340,000);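 active = fluorescence-ratio B-score plate-corrected deviation score at least 3 library SD below zero, with starting fluorescence score within 5 deviations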;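 note: channel opened by trigger with iodide after compound preincubation; score built on the fluorescence ratio of max minus min over baseline; more negative score means more quench and so TMEM16A activation or potentiation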
Target sequence (Q8BHY3 whole entry, looked up): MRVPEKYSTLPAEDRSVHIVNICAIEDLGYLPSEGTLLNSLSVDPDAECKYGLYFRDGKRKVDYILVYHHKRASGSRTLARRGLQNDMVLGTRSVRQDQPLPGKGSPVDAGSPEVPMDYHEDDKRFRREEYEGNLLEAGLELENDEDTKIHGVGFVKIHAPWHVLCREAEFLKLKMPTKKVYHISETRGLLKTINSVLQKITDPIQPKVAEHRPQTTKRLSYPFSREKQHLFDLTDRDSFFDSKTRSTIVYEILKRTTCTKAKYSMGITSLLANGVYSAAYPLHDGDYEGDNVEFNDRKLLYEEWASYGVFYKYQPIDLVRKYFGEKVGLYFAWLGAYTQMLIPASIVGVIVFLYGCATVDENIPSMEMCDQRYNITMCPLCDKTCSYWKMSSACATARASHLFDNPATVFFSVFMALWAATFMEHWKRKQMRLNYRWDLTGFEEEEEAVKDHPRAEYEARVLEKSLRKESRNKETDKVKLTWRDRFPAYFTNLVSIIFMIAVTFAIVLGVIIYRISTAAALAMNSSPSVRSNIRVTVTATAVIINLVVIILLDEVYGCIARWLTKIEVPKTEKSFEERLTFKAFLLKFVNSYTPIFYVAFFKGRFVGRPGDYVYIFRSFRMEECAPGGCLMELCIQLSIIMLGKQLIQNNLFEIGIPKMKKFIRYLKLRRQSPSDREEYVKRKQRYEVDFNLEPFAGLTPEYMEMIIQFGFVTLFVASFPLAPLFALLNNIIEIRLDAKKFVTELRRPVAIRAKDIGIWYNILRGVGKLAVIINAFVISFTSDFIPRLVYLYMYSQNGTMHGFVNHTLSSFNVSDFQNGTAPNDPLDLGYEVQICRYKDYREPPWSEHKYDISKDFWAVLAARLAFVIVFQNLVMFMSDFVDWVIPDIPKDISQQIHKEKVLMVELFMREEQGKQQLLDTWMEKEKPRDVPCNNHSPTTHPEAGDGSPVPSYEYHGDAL
697 NFkB inh: inhibitors of PMA/ionomycin-induced NF-kB reporter, 697 cells, primary screen, B-cell NF-kB inhibitor project, cell-based, luminescence, uHTS. inhibition, % at 4 µM. actives 0.33% (n = 330,000). AID 435022, 2010. 697 B-cell NF-kB luciferase reporter, 16 h; in the data active = inhibition above about 35%
TMEM16A inh: TMEM16A chloride channel inhibitors, primary screen, cell-based, HTS; Anoctamin-1 (Mus musculus), Q8BHY3; HEK293 TMEM16A/YFP iodide influx fluorescence, ionomycin; normalized B-score (activity score, 25-100; higher = stronger inhibition) at 10 µM; actives 1.2% (n = 310,000);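 active = ratio plate-corrected score three or more library SD toward inhibition, starting fluorescence score within five deviations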;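 note: score derived from kinetic fluorescence span divided by baseline fluorescence per well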
KLF5 inh: KLF5 expression inhibitors, primary screen, DLD-1 cells, luminescence; inhibition, % at 5 µM; actives 0.23% (n = 290,000); DLD-1 KLF5 promoter-luciferase reporter; AID 1700, 2009;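 active = inhibition above a per-plate limit of that plate's mean compound inhibition plus 3 SD, cut at about 60% in these data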;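 note: higher means less KLF5 promoter-driven luciferase light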
Jurkat NFkB inh: inhibitors of induced NF-kB luciferase reporter, primary screen, TCR NF-kB activation inhibitor project, cell-based, luminescence, uHTS; Jurkat, PMA/ionomycin-induced NF-kB luciferase reporter; inhibition, % at 4 µM; actives 0.53% (n = 330,000); AID 435003, 2010; in the data active = inhibition above about 50%
aSyn 5UTR inh: MLPCN primary screen, SNCA 5' untranslated region | alpha-synuclein 5'UTR reporter, inhibitor activity | inhibition, % (tested at 7.5 µM) | actives 0.82% (n = 300,000) | AID 1813, 2009; in the data active = inhibition above about 60%;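 note: H4 neuroglioblastoma cells stably carrying SNCA 5'UTR luciferase fusion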
Each line names hits and unclear results; the compound was inactive in the other large screens. Only some compounds are listed: those with a hit (about 2.5% of all), similar ones and a draw of the others.

C=CCn1c(O)c(N=NC(=S)Nc2ccc(OC)cc2)c2ccccc21	aSyn 5UTR inh 84 (no result: 697 NFkB inh, Jurkat NFkB inh)
Cc1ccc(S(=O)(=O)N(CC(=O)NCCC2=CCCCC2)Cc2ccccc2F)cc1	TMEM16A inh 25
O=C(CCc1ccccc1)c1ccc2c(c1)OCCCO2	none
CC(C)Cn1c(-c2ccco2)n[nH]c1=S	TMEM16A inh 25
CC(=O)Nc1ccc2oc(-c3ccccc3Br)nc2c1	none (no result: ANO1 activ)
O=c1c2ccccc2oc2c1oc1ccccc12	none (no result: TMEM16A inh, KLF5 inh, Jurkat NFkB inh, aSyn 5UTR inh)
CCOC(=O)c1ccc(N2C(=O)C=CC2=O)cc1	TMEM16A inh 25
CC(C1=C(CCN(C)C)Cc2ccccc21)c1ccccn1 (stereo unspecified)	none (no result: 697 NFkB inh, TMEM16A inh, KLF5 inh, Jurkat NFkB inh, aSyn 5UTR inh)
NC(=O)C1=C(c2ccccc2)c2ccccc2C1=O	ANO1 activ -6.3 (no result: 697 NFkB inh, TMEM16A inh, KLF5 inh, Jurkat NFkB inh, aSyn 5UTR inh)
O=C1C=CC(=O)N1c1ccc2c(c1)C(NC(=O)C(F)(F)F)c1ccccc1-2 (stereo unspecified)	none (no result: 697 NFkB inh, TMEM16A inh, KLF5 inh, Jurkat NFkB inh, aSyn 5UTR inh)
Cc1ccccc1C(=O)N(Cc1nc2ccccc2c(=O)[nH]1)C1CCCC1	none
Cc1ccc(C)c(NC(=S)NCCSc2ccc(Cl)cc2)c1	none
Cc1cc(C(=O)N/N=C/c2cc(Br)cc(Br)c2OC(=O)c2ccccc2)n[nH]1	aSyn 5UTR inh 89 (no result: ANO1 activ)
COc1ccccc1N1CCN(c2ccc(-c3ccccc3)nn2)CC1	aSyn 5UTR inh 79
COc1ccc(S(=O)(=O)N2CCCCCC2)cc1C(=O)N(C)Cc1ccc(C(C)(C)C)cc1	TMEM16A inh 25
Cc1ccc(NC(=O)Nc2ccc(F)cc2)nc1	none
COc1cc(C(=O)NCC(c2ccccc2)N(C)C)ccc1OCc1c(C)noc1C (stereo unspecified)	none (no result: TMEM16A inh, KLF5 inh, aSyn 5UTR inh)
COc1cc(/C=C2/C(=O)NN(c3ccc(Cl)cc3)C2=O)cc(Br)c1O	ANO1 activ -6.2
CCOC(=O)c1sc(Nc2nc(C)cc(C)n2)nc1C	aSyn 5UTR inh 84
CC(C)(C)c1ccc(S(=O)(=O)NCC(=O)Nc2ccc(-c3nc4ccccc4s3)cc2)cc1	none
COc1ccc(CN(C)C(=O)c2ccccc2Sc2ccccc2C#N)c(OC)c1	none
Cc1cc(C(=O)N/N=C/c2cc(Br)cc(Br)c2OC(=O)c2cccc(F)c2)n[nH]1	aSyn 5UTR inh 70
Cc1cccc(S(=O)(=O)NNC(=O)Cc2cccn2C)c1	TMEM16A inh 25
CCS(=O)(=O)c1ccc(C=NNc2nc3ccccc3o2)cc1	none (no result: 697 NFkB inh, TMEM16A inh, KLF5 inh, Jurkat NFkB inh, aSyn 5UTR inh)
O=C(CCC1CCCC1)Nc1ccc(C(=O)NCc2cccnc2)cc1	aSyn 5UTR inh 72
COc1ccc(CNCCC(c2ccc(OC(C)C)cc2)c2ccccc2OC)cc1 (stereo unspecified)	aSyn 5UTR inh 134
O=C(O)c1cccc(NC(=S)NC(NC(=O)c2ccco2)C(Cl)(Cl)Cl)c1 (stereo unspecified)	none
Nc1ccc2c(c1)Oc1ccccc1C=C2	ANO1 activ -5.3
Cc1ccc2nc(SCC(=O)NC3CCS(=O)(=O)C3)[nH]c2c1 (stereo unspecified)	none (no result: TMEM16A inh, KLF5 inh, aSyn 5UTR inh)
COc1ccccc1C(=O)NNC(=S)NC(=O)c1cccs1	aSyn 5UTR inh 73
Cc1c(NC(=S)NC(=O)c2sc3ccccc3c2Cl)cccc1C(=O)O	none
COc1ccc(NC(=O)C23CC4CC(CC(Cl)(C4)C2)C3)cc1S(=O)(=O)N1CCOCC1	none (no result: TMEM16A inh, KLF5 inh, aSyn 5UTR inh)
CCCNC(=O)CCn1nc(-c2ccc(C)cc2)c2ccccc2c1=O	none
O=C(COC(=O)c1cc(S(=O)(=O)N2CCOCC2)ccc1O)Nc1ccc2c(c1)OCO2	none (no result: TMEM16A inh, KLF5 inh, aSyn 5UTR inh)
Cc1cc(C)nc(N2CCC(CNC(=O)CCc3ccccc3)CC2)n1	ANO1 activ -7.7
N#CC(C(=O)NCCc1ccccc1)c1nc2ccccc2nc1N1CCCCC1 (stereo unspecified)	TMEM16A inh 100
Cc1cc(NC(=O)c2ccc(F)c(S(=O)(=O)N3CCCCC3)c2)no1	none (no result: TMEM16A inh)
COc1cccc(NC(=O)c2cccc(N3C(=O)C4CCC(C)CC4C3=O)c2)c1 (stereo unspecified)	none
CCCSc1nnc(NC(=O)Nc2ccc(F)cc2)s1	TMEM16A inh 100
COc1ccccc1Cc1nc(-c2ccc(Br)o2)no1	none
CC(=O)N(C1=C(N)C(=O)c2ccccc2C1=O)c1ccccc1	aSyn 5UTR inh 78
CC1=C(C(=O)Nc2ccccc2C(=O)NC2CCC(C)CC2)SCCO1 (stereo unspecified)	none
O=C(NNC(=S)Nc1ccc(Cl)c(Cl)c1)c1ccccn1	aSyn 5UTR inh 68
COC(=O)C(Cc1ccc(OC(=O)c2ccccc2C)cc1)N1Cc2ccccc2C1=O (stereo unspecified)	none
Oc1c(N=NC(=S)Nc2ccccc2F)c2ccccc2n1Cc1ccc(Cl)cc1	aSyn 5UTR inh 70
Oc1c(N=NC(=S)Nc2ccccc2F)c2ccccc2n1Cc1ccccc1F	aSyn 5UTR inh 87
COc1cccc(/C=N/NC(=O)c2c(C)nc3ccc(Br)cn23)c1O	aSyn 5UTR inh 71
CC(C(=O)N1CCCCC1)N(C)CC(=O)Nc1cccc(F)c1 (stereo unspecified)	none (no result: ANO1 activ, TMEM16A inh, KLF5 inh, aSyn 5UTR inh)
COCCN(C(=O)COC(=O)CCCc1c[nH]c2ccccc12)c1c(N)n(Cc2ccccc2)c(=O)[nH]c1=O	none (no result: 697 NFkB inh, TMEM16A inh, KLF5 inh, Jurkat NFkB inh, aSyn 5UTR inh)
O=C(OCc1cc(Cl)ccc1OC(F)F)c1ccc([N+](=O)[O-])o1	none (no result: ANO1 activ)
CC(C)c1cc(=O)[nH]c(N2CCN(Cc3ccc4c(c3)OCO4)CC2)n1	none
O=C(CC1CCC1)Nc1cccc2c([N+](=O)[O-])cccc12	none (no result: KLF5 inh)
Cc1cc(C)c(N2CCN(S(=O)(=O)N3CCCCCC3)CC2)c(C)c1	ANO1 activ -22, TMEM16A inh 25
CCCOC(=O)c1ccc(NC(=O)/C=C/c2cccs2)cc1	TMEM16A inh 25
N#C/C(=C\c1ccc([N+](=O)[O-])cc1)c1ccccn1	none
CCCCc1ccc(C2C(C#N)=C(N)SC(N)=C2C#N)s1	TMEM16A inh 100 (no result: ANO1 activ, aSyn 5UTR inh)

Source: PubChem BioAssay
